From PubChem BioAssay (EPA / NIEHS)
Inconclusive results are not listed. Active and inactive are the calls of the source. The calls were made as follows: active = hit-call score of the fitted dose curve at least 0.9, where 1 is the maximum; inconclusive = response in the unintended direction; inactive = score below 0.9.

These compounds were tested on guinea pig Muscarinic, Peripheral (Mperiperal) Receptor, Non-selective Binding, gene 100379235 (assay: NVS_GPCR_gMPeripheral_NonSelective: NovaScreen (NVS) G Protein-Coupled Receptor Assay for guinea pig Muscarinic, Peripheral (Mperiperal) Receptor, Non-selective Binding (AID 2283250)).
Method in brief: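 Guinea pig bladder membranes, radioligand binding read 1 h after dosing by filter scintillation counting; loss of signal vs DMSO. Primary duplicate screen at 25 uM, then concentration-response up to 50 uM.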

Row | Compound | outcome | AC50
1 | CCCN(CC)CC1COC2(CCC(C(C)(C)C)CC2)O1 (stereo unspecified) | inactive | 
2 | CCOc1nc(F)cc2nc(S(=O)(=O)Nc3c(Cl)cccc3Cl)nn12 | inactive | 
3 | Cn1c(-c2ccccc2)cc(-c2ccccc2)[n+]1C |  | 6.52 µM (active)
4 | COP(=O)(OC)O/C(C)=C/C(=O)N(C)C | inactive | 
5 | COP(=S)(OC)SCn1nnc2ccccc2c1=O | inactive | 
6 | O=C1C2CC=CCC2C(=O)N1SC(Cl)(Cl)Cl (stereo unspecified) | inactive | 

Each compound was assayed against human Serotonin, 5-Hydroxytryptamine Receptor 5A (5HT5A), HTR5A (gene 3361) (UniProt P47898) (assay: NVS_GPCR_h5HT5A: NovaScreen (NVS) G Protein-Coupled Receptor Assay for human Serotonin, 5-Hydroxytryptamine Receptor 5A (5HT5A) (AID 2283251)).
Sequence of human Serotonin, 5-Hydroxytryptamine Receptor 5A (5HT5A), HTR5A (gene 3361) (P47898 whole entry, looked up): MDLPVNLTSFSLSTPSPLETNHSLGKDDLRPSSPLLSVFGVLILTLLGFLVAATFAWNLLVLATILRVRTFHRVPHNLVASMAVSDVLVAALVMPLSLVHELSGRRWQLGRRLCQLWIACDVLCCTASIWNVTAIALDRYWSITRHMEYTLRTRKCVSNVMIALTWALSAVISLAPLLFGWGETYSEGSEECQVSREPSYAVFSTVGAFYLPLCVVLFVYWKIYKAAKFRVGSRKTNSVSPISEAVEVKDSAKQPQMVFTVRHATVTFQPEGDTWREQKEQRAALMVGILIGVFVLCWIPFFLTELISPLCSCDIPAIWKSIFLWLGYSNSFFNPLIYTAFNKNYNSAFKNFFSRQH
Method in brief: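 Cell-free radioligand displacement binding on HEK293-derived membrane protein, 1 h incubation, filter-based scintillation counting. Primary screen in duplicate at 25 uM, actives followed in concentration series; loss of signal fitted versus DMSO.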

Row | Compound | outcome | AC50
7 | CCCCC(O)(Cn1cncn1)c1ccc(Cl)cc1Cl (stereo unspecified) | inactive | 
8 | CC1(C)C(C(=O)OC(C#N)c2cccc(Oc3ccccc3)c2)C1(C)C (stereo unspecified) |  | 25 µM (active)
9 | CC(C)=CC1C(C(=O)OCc2coc(Cc3ccccc3)c2)C1(C)C (stereo unspecified) |  | 25 µM (active)
10 | CC(C)N1C(=O)N(c2ccccc2)CSC1=NC(C)(C)C | inactive | 
11 | CO/N=C(/C1=NOCCO1)c1ccccc1Oc1ncnc(Oc2ccccc2Cl)c1F | inactive | 
12 | CCOC(=O)C(C)OC(=O)c1cc(Oc2ccc(C(F)(F)F)cc2Cl)ccc1[N+](=O)[O-] (stereo unspecified) |  | 6.67 µM (active)
13 | CC1(C)C(C=C(Cl)Cl)C1C(=O)OC(C#N)c1cccc(Oc2ccccc2)c1 (stereo unspecified) | inactive | 
14 | OC(c1ccc(Cl)cc1)(c1ccc(Cl)cc1)C(Cl)(Cl)Cl | inactive | 
15 | CN/C(=N\[N+](=O)[O-])NCc1cnc(Cl)s1 | inactive | 
16 | O=C1C2CC=CCC2C(=O)N1SC(Cl)(Cl)Cl (stereo unspecified) | inactive | 

These compounds were tested against guinea pig Opioid, Kappa 1 Receptor (OpiateK), OPRK1 (gene 100135587) (UniProt P41144) (assay: NVS_GPCR_gOpiateK: NovaScreen (NVS) G Protein-Coupled Receptor Assay for guinea pig Opioid, Kappa 1 Receptor (OpiateK) (AID 2283252);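 also: radioligand displacement from kappa opioid receptor in guinea pig cerebellar membranes; active means reduced radioligand binding relative to DMSO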).
Sequence of guinea pig Opioid, Kappa 1 Receptor (OpiateK), OPRK1 (gene 100135587) (P41144 whole entry, looked up): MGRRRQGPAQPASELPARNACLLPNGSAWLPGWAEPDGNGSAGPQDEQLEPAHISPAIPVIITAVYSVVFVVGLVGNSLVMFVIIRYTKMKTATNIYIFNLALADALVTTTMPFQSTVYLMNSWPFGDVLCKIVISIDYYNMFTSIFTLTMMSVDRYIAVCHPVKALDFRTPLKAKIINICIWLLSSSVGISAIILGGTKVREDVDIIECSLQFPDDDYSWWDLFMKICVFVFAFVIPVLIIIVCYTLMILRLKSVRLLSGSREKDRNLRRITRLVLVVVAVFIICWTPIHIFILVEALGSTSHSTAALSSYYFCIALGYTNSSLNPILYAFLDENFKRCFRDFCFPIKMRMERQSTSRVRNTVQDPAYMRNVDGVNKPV
Method: NVS_GPCR_gOpiateK is a biochemical, single-readout assay that uses extracted gene-proteins from Guinea pig cerebellar membranes in a tissue-based cell-free assay. Measurements were taken 2 hours after chemical dosing in a 48-well plate.NVS_GPCR_gOpiateK is one of one assay component(s) measured or calculated from the NVS_GPCR_gOpiateK assay. It is designed to make measurements of radioligand binding, a form of binding reporter, as detected with scintillation counting signals by Filter-based radiodetection technology.Data from the assay component NVS_GPCR_gOpiateK was analyzed into 1 assay endpoint. This assay endpoint, NVS_GPCR_gOpiateK, was analyzed in the positive analysis fitting direction relative to DMSO as the negative control and baseline of activity. Using a type of binding reporter, loss-of-signal activity can be used to understand changes in the binding as they relate to the gene Oprk1. Furthermore, this assay endpoint can be referred to as a primary readout, because the performed assay has only produced 1 assay endpoint. To generalize the intended target to other relatable targets, this assay endpoint is annotated to the gpcr intended target family, where the subfamily is rhodopsin-like receptor.
Binding assays used specific radioligands (tritiated, iodinated) with non-radioactive competitive displacement ligands in agonist or antagonist protocols (as indicated) and various reference compounds and inhibitors to titrate specific binding to receptors and transporters. Most enzyme assays (CYPs, kinases, phosphatases, proteases, HDACs) used recombinant protein and specific substrates (fluorescence mostly, some colorimetric and radioactive) and inhibitors, followed by a biochemical separation of substrate and product. All assays for the biochemical HTS were initially run in duplicate at a single concentration (10 uM for CYP450 assays and 25 uM for all others). […] Each assay was run with positive and negative controls, and concurrent controls on every plate. The follow-up (secondary) screen tested active chemical-pairs in concentration series, as well as a few additional assays not tested in the primary screen, some selected negative inactives, and several cases re-run in the concentration series for confirmatory purposes.

Row | Compound | AC50 | outcome
17 | CCN(CC)C(=O)C(C)Oc1cccc2ccccc12 (stereo unspecified) | 25 µM (active) | 
18 | CCCN(CC)CC1COC2(CCC(C(C)(C)C)CC2)O1 (stereo unspecified) | 14.3 µM (active) | 
19 | COCC(C)N(C(=O)CCl)c1c(C)csc1C (stereo unspecified) | 15.5 µM (active) | 
20 | CCCCC(O)(Cn1cncn1)c1ccc(Cl)cc1Cl (stereo unspecified) | 17.8 µM (active) | 
21 | Cn1c(-c2ccccc2)cc(-c2ccccc2)[n+]1C | 12 µM (active) | 
22 | CO/N=C(/C1=NOCCO1)c1ccccc1Oc1ncnc(Oc2ccccc2Cl)c1F |  | inactive

What follows are compounds tested against human Serotonin, 5-Hydroxytryptamine Receptor 6 (5HT6), HTR6 (gene 3362) (UniProt P50406) (assay: NVS_GPCR_h5HT6: NovaScreen (NVS) G Protein-Coupled Receptor Assay for human Serotonin, 5-Hydroxytryptamine Receptor 6 (5HT6) (AID 2283253)).
Sequence of human Serotonin, 5-Hydroxytryptamine Receptor 6 (5HT6), HTR6 (gene 3362) (P50406 whole entry, looked up): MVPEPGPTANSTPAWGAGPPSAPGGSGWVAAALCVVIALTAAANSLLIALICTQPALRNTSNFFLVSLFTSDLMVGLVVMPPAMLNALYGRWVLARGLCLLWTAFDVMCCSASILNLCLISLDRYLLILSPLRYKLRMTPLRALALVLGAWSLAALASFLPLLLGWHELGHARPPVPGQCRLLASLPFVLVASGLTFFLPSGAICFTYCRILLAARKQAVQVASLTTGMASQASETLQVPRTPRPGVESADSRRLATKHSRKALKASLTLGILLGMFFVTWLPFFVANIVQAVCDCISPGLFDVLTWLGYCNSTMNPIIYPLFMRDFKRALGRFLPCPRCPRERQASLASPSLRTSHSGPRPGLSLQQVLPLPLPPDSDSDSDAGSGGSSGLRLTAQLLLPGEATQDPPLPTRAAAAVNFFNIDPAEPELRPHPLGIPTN
Method in brief: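 Radioligand binding to 5HT6 in HEK293-derived membranes, cell-free, 1 h after dosing; bound ligand measured by filter-based scintillation counting. Primary screen in duplicate at 25 uM; actives retested in concentration series.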

Row | Compound | outcome
23 | CCCCC(O)(Cn1cncn1)c1ccc(Cl)cc1Cl (stereo unspecified) | inactive
24 | CC(C)N1C(=O)N(c2ccccc2)CSC1=NC(C)(C)C | inactive
25 | N#Cc1c[nH]cc1-c1cccc2c1OC(F)(F)O2 | inactive

The compounds below were run against human Adenosine A1 Receptor (AdoRA1), ADORA1 (gene 134) (UniProt P30542) (assay: NVS_GPCR_hAdoRA1: NovaScreen (NVS) G Protein-Coupled Receptor Assay for human Adenosine A1 Receptor (AdoRA1) (AID 2283254)).
Sequence of human Adenosine A1 Receptor (AdoRA1), ADORA1 (gene 134) (P30542 whole entry, looked up): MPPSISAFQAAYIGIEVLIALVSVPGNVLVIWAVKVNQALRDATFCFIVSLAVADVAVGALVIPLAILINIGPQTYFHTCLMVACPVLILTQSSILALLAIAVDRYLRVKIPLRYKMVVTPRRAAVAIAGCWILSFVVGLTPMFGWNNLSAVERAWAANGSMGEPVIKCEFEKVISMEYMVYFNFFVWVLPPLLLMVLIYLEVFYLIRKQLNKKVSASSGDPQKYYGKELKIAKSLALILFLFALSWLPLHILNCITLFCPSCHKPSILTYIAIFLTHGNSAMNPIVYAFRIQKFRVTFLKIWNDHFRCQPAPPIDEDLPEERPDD
Method in brief: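 Membranes from human cortical tissue were incubated with radioligand and test chemical for 1 hour, then filtered and counted. Activity was taken as signal loss relative to DMSO, screened at 25 uM in duplicate before concentration-response follow-up.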

Row | Compound | outcome | AC50
26 | CCOc1cc(C(C)(C)C)ccc1C1COC(c2c(F)cccc2F)=N1 (stereo unspecified) | inactive | 
27 | CCC(C)n1c(=O)[nH]c(C)c(Br)c1=O (stereo unspecified) |  | 15.2 µM (active)
28 | Nc1cnn(-c2ccccc2)c(=O)c1Cl |  | 8.18 µM (active)
29 | CO/N=C(/C1=NOCCO1)c1ccccc1Oc1ncnc(Oc2ccccc2Cl)c1F | inactive | 
30 | CCOP(=S)(OCC)Oc1nc(Cl)n(C(C)C)n1 |  | 8.95 µM (active)
31 | COP(=S)(OC)SCn1nnc2ccccc2c1=O |  | 9.98 µM (active)
